Inconclusive results are not listed. The source made the active and inactive calls. Unless noted, calls follow the shape of the dose curve; as a rule, active = well fitted curve in the direction sought with a large enough effect; inconclusive = small, poorly fitted or top-dose-only effect, or another doubt; inactive = no such curve, though single readings can be large; an effect the other way counts as inactive or inconclusive.

For test [1], the target named is Rap guanine nucleotide exchange factor 3 (Homo sapiens) (UniProt O95398). Nature of the test: Confirmatory qHTS for antagonist of cAMP-regulated guanine nucleotide exchange factor 3 (EPAC1) (AID 1645880).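 Also: plate controls were DMSO only for no effect and full effect of the ATA control for full effect; nearly all actives have a fitted effect of over 55% in size.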 The procedure, abridged: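 Released BODIPY-GDP fluoresces less than Rap1-bound BODIPY-GDP; the signal is followed at 480/540 nm at 5-min intervals over 30 min, after 5 min at room temperature. Reactions contain 100 nM EPAC1, 250 nM RAP1B-BODIPY-GDP and 50 uM GDP; results are normalized to ATA and DMSO.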
Rap guanine nucleotide exchange factor 3 (Homo sapiens), sequence (O95398 whole entry, looked up): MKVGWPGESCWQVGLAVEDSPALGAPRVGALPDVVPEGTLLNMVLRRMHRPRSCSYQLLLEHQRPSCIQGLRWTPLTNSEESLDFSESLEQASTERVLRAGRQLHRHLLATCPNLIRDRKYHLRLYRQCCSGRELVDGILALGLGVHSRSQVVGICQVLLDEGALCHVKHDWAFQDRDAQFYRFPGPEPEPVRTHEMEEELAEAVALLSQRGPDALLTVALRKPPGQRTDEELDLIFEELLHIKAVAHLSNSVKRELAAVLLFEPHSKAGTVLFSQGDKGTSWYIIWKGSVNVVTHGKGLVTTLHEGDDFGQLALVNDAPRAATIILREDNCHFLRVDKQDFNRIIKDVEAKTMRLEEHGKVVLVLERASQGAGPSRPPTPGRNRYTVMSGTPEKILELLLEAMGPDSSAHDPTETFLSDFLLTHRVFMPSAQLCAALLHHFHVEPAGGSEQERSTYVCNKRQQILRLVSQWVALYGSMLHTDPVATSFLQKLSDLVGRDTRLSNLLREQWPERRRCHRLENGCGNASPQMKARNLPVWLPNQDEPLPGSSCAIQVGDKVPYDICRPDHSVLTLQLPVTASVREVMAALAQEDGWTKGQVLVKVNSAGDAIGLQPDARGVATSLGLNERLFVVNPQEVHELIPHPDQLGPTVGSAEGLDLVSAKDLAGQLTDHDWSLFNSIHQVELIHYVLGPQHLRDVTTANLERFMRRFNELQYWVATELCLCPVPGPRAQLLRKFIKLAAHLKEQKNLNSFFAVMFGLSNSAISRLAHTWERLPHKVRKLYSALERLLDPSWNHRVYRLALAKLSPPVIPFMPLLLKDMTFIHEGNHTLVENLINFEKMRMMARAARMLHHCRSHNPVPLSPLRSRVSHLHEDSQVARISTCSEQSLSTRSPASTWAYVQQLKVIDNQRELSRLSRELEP
Background: qHTS replaces the single test concentration by a dilution series.

Test [2] shares this target. The test can be described thus: Confirmatory qHTS for agonist of cAMP-regulated guanine nucleotide exchange factor 3 (EPAC1) (AID 1645881).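 Also: EPAC1 catalysed release of BODIPY-GDP from Rap1B seen as fluorescence loss; 100% = effect of cAMP agonist control; nearly all actives have a fitted effect of over 75% in size.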
Test [3] concerns the target Rap guanine nucleotide exchange factor 4 (Homo sapiens) (UniProt Q8WZA2). Nature of the test: Confirmatory qHTS for agonist of cAMP-regulated guanine nucleotide exchange factor 4 (EPAC2) (AID 1645884).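 Also: nucleotide exchange releases bodipy-GDP from Rap1 and this lowers its fluorescence; % is scaled to controls: 0 for no effect and ±100 for the full control effect; nearly all actives have a fitted effect of over 65% in size.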
Test [4] can be described thus: Primary qHTS for inhibitors of nuclear receptor binding SET domain protein 2 (NSD2) in an RCH-ACV wild type WT cells (2C) (AID 1645877). Also: % is scaled to controls: 0 for no effect and ±100 for the full control effect; nearly all actives have a fitted effect of over 70% in size.
The target in test [5] is Glutathione peroxidase 1 (Homo sapiens) (UniProt P07203). The test can be described thus: Primary qHTS Assay for Inhibitors of Recombinant Selenoprotein Glutathione Peroxidase 1 (GPX1) (AID 1845191). Also: nearly all actives have a fitted effect of over 65% in size. The essentials: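 GR-coupled readout: NADPH consumption tracked by fluorescence, ex 340/em 450 nm, at t=0 and after 15 min at RT. Final mix 10 nM GPX1, 1 mM GSH, 0.5 mM CHP, 0.5 mM NADPH, 100 nM GR, 0.01% BSA, following 30 min enzyme–compound preincubation.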
Glutathione peroxidase 1 (Homo sapiens), sequence (P07203 whole entry, looked up): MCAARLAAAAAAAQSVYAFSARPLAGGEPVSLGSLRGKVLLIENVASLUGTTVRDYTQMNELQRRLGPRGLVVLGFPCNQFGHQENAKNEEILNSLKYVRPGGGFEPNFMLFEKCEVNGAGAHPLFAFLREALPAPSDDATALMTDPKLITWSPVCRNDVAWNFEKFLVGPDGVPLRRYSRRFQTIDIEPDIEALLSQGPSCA

The nature of test [6]: qHTS drug screen for cell cycle checkpoint inhibitors in PARPi-resistant BRCA-mutant ovarian cancer cell lines. (AID 1963452; calls by dose curve). To be noted: PEO1/OlaR viability, CellTiter-Glo luminescence, 96 h, stronger effect = lower value. The essentials: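 PEO1, PEO4 and PEO1/OlaR ovarian cancer cells, 600 per well, exposed 96 h at 37C to a dilution series. Viability read by CellTiter-Glo luminescence, normalized to DMSO and empty wells; activity summarized as Z-AUC.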

Test [7] addresses Phospholipid hydroperoxide glutathione peroxidase GPX4 (Homo sapiens) (UniProt P36969). Nature of the test: Primary qHTS Assay for Inhibitors of Recombinant Selenoprotein Glutathione Peroxidase 4 (GPX4) (AID 1845192). Also: series mostly up to about 50 µM; % is scaled to controls: 0 for no effect and ±100 for the full control effect; nearly all actives have a fitted effect of over 65% in size. The procedure, abridged:
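Steps: GPX4 plus compound, 30 min RT; add GR/GSH/NADPH master mix; start with cumene hydroperoxide; read 340/450 nm fluorescence at 0 and 15 min. Finals were 200 nM GPX4, 1 mM GSH, 0.5 mM CHP, 0.5 mM NADPH, 100 nM GR.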

[8] abbreviates: measured here: PEO1 parental Z-AUC.

Rap guanine nucleotide exchange factor 4 (Homo sapiens), sequence (Q8WZA2 whole entry, looked up, the tested form may be a part): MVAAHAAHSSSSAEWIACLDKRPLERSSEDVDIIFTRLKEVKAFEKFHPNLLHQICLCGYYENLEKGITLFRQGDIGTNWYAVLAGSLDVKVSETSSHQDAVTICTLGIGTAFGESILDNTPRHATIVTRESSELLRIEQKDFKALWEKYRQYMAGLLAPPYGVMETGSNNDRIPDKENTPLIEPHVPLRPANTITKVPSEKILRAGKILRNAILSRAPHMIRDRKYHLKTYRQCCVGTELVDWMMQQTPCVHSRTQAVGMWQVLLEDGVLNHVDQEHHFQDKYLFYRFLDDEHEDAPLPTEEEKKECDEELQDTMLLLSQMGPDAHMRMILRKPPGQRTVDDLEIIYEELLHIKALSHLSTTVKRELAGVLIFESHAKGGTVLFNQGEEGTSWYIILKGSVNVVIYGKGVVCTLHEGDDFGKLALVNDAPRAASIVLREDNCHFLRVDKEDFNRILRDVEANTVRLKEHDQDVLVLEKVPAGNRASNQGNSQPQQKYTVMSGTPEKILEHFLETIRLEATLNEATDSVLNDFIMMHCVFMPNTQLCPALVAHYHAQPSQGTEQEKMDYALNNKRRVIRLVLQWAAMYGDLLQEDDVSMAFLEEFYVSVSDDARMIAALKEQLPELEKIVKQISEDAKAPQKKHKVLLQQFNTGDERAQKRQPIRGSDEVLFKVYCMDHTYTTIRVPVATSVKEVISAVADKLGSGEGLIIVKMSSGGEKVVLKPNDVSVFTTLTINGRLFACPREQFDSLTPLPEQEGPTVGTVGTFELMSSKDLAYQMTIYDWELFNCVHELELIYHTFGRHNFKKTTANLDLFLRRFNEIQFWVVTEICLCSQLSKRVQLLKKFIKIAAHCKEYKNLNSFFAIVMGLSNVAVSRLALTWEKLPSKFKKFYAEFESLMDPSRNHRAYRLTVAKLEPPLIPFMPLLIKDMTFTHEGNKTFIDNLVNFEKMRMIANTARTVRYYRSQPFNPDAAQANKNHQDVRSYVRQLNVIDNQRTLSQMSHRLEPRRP
Phospholipid hydroperoxide glutathione peroxidase GPX4 (Homo sapiens), sequence (P36969 whole entry, looked up): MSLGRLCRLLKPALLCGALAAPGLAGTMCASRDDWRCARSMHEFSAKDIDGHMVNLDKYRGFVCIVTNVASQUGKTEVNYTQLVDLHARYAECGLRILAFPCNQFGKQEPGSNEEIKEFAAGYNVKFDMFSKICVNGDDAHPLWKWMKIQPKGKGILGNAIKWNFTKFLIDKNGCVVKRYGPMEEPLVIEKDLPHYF

As to `CC1COc2ccccc2N1S(=O)(=O)c1cc(Cl)ccc1Cl` (configuration not stated), the Potency result in test [1] and in test [2] was “inactive” throughout.

For `Cc1ccc2c(/C=C/c3ccc(N(C)C)cc3)ccnc2c1C`, the Potency entry in test [1], in test [2] and in test [3] was “inactive” throughout.

`O=C(O)CNC(=O)c1ncc(-c2cccc(Cl)c2)cc1O`: the Potency entry in test [4] and in test [5] was “inactive” throughout. Further, the Z-AUC in test [6] was -0.0287 (inactive); in test [6] (setting [8]), 0.803; in test [6] (measured here: PEO4 Z-AUC) it was 0.828.

For `COc1cc(-c2noc(C)c2-c2ccc3[nH]ccc3c2)cc(OC)c1OC`, the Potency entry in test [1], in test [2] and in test [3] was “inactive” in each case.

For the compound `Cc1cc(C)c2nccc(/C=C/c3ccc(N(C)C)cc3)c2c1`, the Potency entry in test [1], in test [2] and in test [3] was “inactive” throughout.

Take `COc1ccc(C(=O)c2ccc(Br)cc2)c2ccccc12`: the Potency entry in test [1], in test [2] and in test [3] was “inactive” each time.

Take `CNC(=O)CCc1cc(-c2ccc(-c3ccc(C(F)(F)F)cc3)cc2)n(-c2ccc(N3CCNCC3)cc2)n1`: the Potency result in test [4] and in test [7] was “inactive” throughout. Further, the Z-AUC was 1.07 (inactive) in test [6], -0.284 in test [6] (setting [8]) and 0.197 in test [6] (measured here: PEO4 Z-AUC).

As to `Cc1ccc2c(/C=C/c3c[nH]c4ccccc34)ccnc2c1C`, the Potency result in test [1], in test [2] and in test [3] was “inactive” each time.

These data come from PubChem BioAssay (NCATS).
